Hits are enriched below; roughly 17% of the tested compounds scored in any of these assays.
DT40 TDP1 CPT = growth inhibition of DT40 Tdp1-/-;hTDP1 cells with camptothecin (screen for TDP1 inhibitors). chicken DT40 Tdp1-/-;hTDP1 cells + 20 nM CPT, ATP luminescence, 48 h. Potency, µM (titrated, usually from 46.2 µM), most hits filed as inhibitors. actives 12% (n = 420,000); note: nearly all actives have a fitted effect of over 55% in size
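Chicken DT40 Tdp1-/- cells stably complemented with human TDP1 were seeded at 400 cells/well in medium containing 20 nM camptothecin, exposed to pin-transferred compounds, and grown at 37 °C for at least 48 hr. Viability was read as ATP luminescence.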
ATXN2 expr inh = inhibitors of ATXN2 expression | actives 0.72% (n = 360,000) | Potency, µM (titrated, usually from 57 µM), usual class: inhibitors | HEK-293 ATXN2-luciferase reporter, luminescence, 24 h; note: nearly all actives have a fitted effect of over 55% in size
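ATXN2-luciferase reporter cells (luciferase flanked by upstream and downstream ATXN2 gene portions) were treated 24 h at 37 °C with compounds at up to 57 uM. SteadyGlo luminescence gave expression; GF-AFC fluorescence gave viability.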
TDP1 cell noCPT = qHTS for Inhibitors of human tyrosyl-DNA phosphodiesterase 1 (TDP1): qHTS in cells in absence of CPT; actives 15% (n = 420,000); DT40 Tdp1-/- hTDP1 cells, no CPT, ATP luminescence, 48 h; Potency, µM (series often up to 46.2 µM), actives largely listed as inhibitors; note: nearly all actives have a fitted effect of over 55% in size
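Stably hTDP1-transfected Tdp1-null chicken DT40 cells were treated with library compounds minus camptothecin and grown for at least 48 hr at 37 °C, after which cellular ATP was quantified by luminescence.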
ATXN viability = cell viability loss in ATXN counter-screen | S2 cells (HEK-293 line with an ATXN2-luciferase reporter) viability, CellTiter-Fluor protease fluorescence, 24 h | actives 0.49% (n = 400,000) | Potency, µM (highest dose often 56.7 µM), usual class: cytotoxic | AID 651635; note: nearly all actives have a fitted effect of over 40% in size
TGFb inhibitor = blocks TGF-b signaling. HepG2 CAGA-GFP TGF-b/SMAD3 reporter, GFP fluorescence, 18 h; TGF-beta stimulated, 500 pg/mL final. actives 1.2% (n = 410,000). Potency, µM (doses to about 46.1 µM), hits mostly inhibitors; note: nearly all actives have a fitted effect of over 65% in size
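Read-out: total well GFP (ex488/em500-530) summed from mean per-cell fluorescence. Cells: HEPG2 CAGA-GFP, 1% FBS DMEM, 18 h at 37 degrees C with 500 pg/mL final TGF-beta. Unstimulated wells served as the full-inhibition control; stimulated DMSO wells = 0%.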
HepG2 viability = HepG2 cytotoxicity, counter-screen for TGF-b inhibitors | HepG2 CAGA-GFP viability, ATP luminescence, 18 h | Potency, µM (titrated, usually from 46.1 µM), actives largely listed as cytotoxic | actives 0.76% (n = 410,000)
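CellTiter-Glo luminescence gave cytotoxicity after 18 hours at 37 degrees C. The cells were HepG2 CAGA-GFP in 1% FBS DMEM, stimulated with 500 pg/mL TGF-beta after compound addition. %Activity was normalised to no-cell wells (complete cell-killing) and DMSO (no toxicity), and curves were fitted and classified.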
Numbers stand for hits; – = inactive; ? = inconclusive; · = not tested or not shown; [ ] = dose if it differs, or a comment. Calls come from the whole dose curve; as a rule, active = well fitted curve in the direction sought with a large enough effect; inconclusive = small, poorly fitted or top-dose-only effect, or another doubt; inactive = no such curve, though single readings can be large; an effect the other way counts as inactive or inconclusive.

SMILES	DT40 TDP1 CPT	ATXN2 expr inh	TDP1 cell noCPT	ATXN viability	TGFb inhibitor	HepG2 viability
COc1ccc(CN(C(=O)c2snc(C(N)=O)c2N)C(CC(C)C)C(=O)NC2CCCCC2)cc1 (stereo not given)	?	–	?	–	?	–
COc1ccc2[nH]cc(CCNC(=O)c3cnn(-c4ccc(C)cc4)c3C3CCN(C(=O)OC(C)(C)C)CC3)c2c1	9.2µM	·	5.2µM	·	?	–
COc1cc(OC)cc(-c2sc3ccc(OC)cc3c2C#CC2(N)CCCCC2)c1	?	?	15µM	·	?	–
COc1ccc(CN(C(=O)Cc2c[nH]c3ccccc23)C(C(=O)NC2CCCCC2)c2ccc(C)o2)cc1 (stereo not given)	?	·	18.4µM	·	?	–
CC(C)Cc1ccc(S(=O)(=O)N2CCC(c3ccncc3)CC2)cc1	9.2µM	15.8µM	7.31µM	?	?	–
CCOC(=O)c1c(NC(=O)COC(=O)Cc2n[nH]c(=O)c3ccccc23)sc(C(=O)NC)c1C	?	–	?	–	–	–
COCCNC(=O)NC1(C(F)(F)F)Oc2ccc(Cl)cc2O1 (stereo not given)	18µM	–	13µM	–	–	–
Cc1ccc(NC(=O)NC2CCCCC2)c(C)c1	1.03µM	–	1.16µM	–	–	–
Cc1cc(N2CCOCC2)nc(SCc2c(Cl)cccc2Cl)n1	?	–	?	–	11µM	–
CCOc1ccc(CCN2C(=S)N([C@@H](Cc3ccccc3)CN3CCC[C@@H]3CN3C(=S)NC[C@@H]3Cc3ccc(O)cc3)C[C@@H]2CC(C)C)cc1	9.2µM	–	9.2µM	–	?	–
CCC(CC)=NNc1cccc([N+](=O)[O-])c1	–	–	–	?	–	–
Cn1c(=O)c2c(nc(Oc3ccccc3Cl)n2Cc2ccc(C#N)cc2)n(C)c1=O	–	–	–	–	–	–
COc1ccc(-c2nc(C#N)c(N3CCCCC3)o2)cc1	–	–	–	·	–	–
COc1cc(NC(=O)c2oc3ccccc3c2C)ccc1NC(=O)c1ccco1	?	–	18µM	·	–	–
CN(C)c1ccc(/C=C/c2ccnc3ccccc23)c(F)c1	?	·	13µM	·	?	–
Cc1ccc(S(=O)(=O)N2CCN(C(=O)COC(=O)/C=C/c3ccc(OC(F)F)cc3)CC2)cc1	?	–	21µM	–	–	–
CCn1cc2nc(SCC(=O)Nc3ccc(OC)c(OC)c3)n(Cc3ccc(OC)cc3)c(=O)c2n1	?	–	?	–	–	–
COc1ccc(NC(=O)c2c(N)c(C(=O)c3ccc(C)cc3)n3ccccc23)cc1OC	?	–	?	–	–	–
Cc1ccc(NC(=O)c2cc3c([nH]c2=O)CC(C)(C)CC3=O)cc1	?	·	–	·	?	–
CC(C)[C@@H]1Cc2[nH]c(=O)[nH]c(=O)c2[C@H](C)O1	–	–	–	–	·	·
COc1cccc(C2(CC(=O)N3CCN(c4ccccc4O)CC3)CC(=O)N(C3CCCC3)C2=O)c1 (stereo not given)	?	·	?	–	·	·
COc1ccc(Cl)cc1NS(=O)(=O)c1ccc2c(c1)NC(=O)CCS2	?	·	4.6µM	–	–	–
Cc1nsc(N)c1C(=O)O	–	·	–	–	–	–
CN(C)S(=O)(=O)c1cccc(NC(=O)CNc2cccc(S(=O)(=O)N3CCCCC3)c2)c1	?	·	20.6µM	–	–	–
CCOc1ccc(C(C)(C)C)cc1S(=O)(=O)Nc1ccncc1	–	–	–	?	–	–
SMILES	DT40 TDP1 CPT	ATXN2 expr inh	TDP1 cell noCPT	ATXN viability	TGFb inhibitor	HepG2 viability
O=C(Nc1cc2c(cc1Cl)-c1ccc([N+](=O)[O-])cc1C2=NO)C(F)(F)F	?	–	23µM	–	?	–
COc1ccc2c(CN(Cc3ccccc3)Cc3ccccc3)cc(=O)oc2c1	16µM	–	?	–	–	–
COc1cccc(/C=N\NC(=O)Cn2nnc3ccccc32)c1O	3.66µM	–[11.3 µM]	2.91µM	–	–	–
CCn1c(=NC(=O)CS(=O)(=O)c2ccc(C)cc2)sc2cccc(OC)c21	?	–	16µM	–	?	–
O=C1CCc2cc(S(=O)(=O)NCCc3ccccc3)cc3c2N1CC3	–	–	?	–	–	–
O=C(c1ccccc1F)N1CCN(c2ccc([N+](=O)[O-])c(NCC3CCCO3)c2)CC1 (stereo not given)	?	·	18µM	?	?	–
O=C(CCN1CCOCC1)NNC(=S)NC(=O)c1ccc(Br)cc1	14.6µM	–	13µM	–	–	–
CC(C)CCn1c(O)c(N=NC(=O)c2ccco2)c2ccccc21	–	–	?	–	–	–
Cc1cc(N/N=C/c2ccc(F)cc2)nc(-n2nc(C)cc2C)n1	2.9µM	–	3.7µM	–	?	–
Oc1ccc(N=Nc2ccccc2)cc1	?	·	?	?	–	–
c1ccc(CCNc2ccc3ncc(-c4cccc5ccccc45)n3n2)nc1	?	–	?	–	?	–
CCCOc1ccc(NC(=O)CC2C(=O)N(c3ccccc3)C(=O)N2Cc2ccc(F)cc2)cc1 (stereo not given)	16.4µM	·	20.6µM	·	10µM	–
CC(=O)c1cccc(Nc2ccc(C#N)cc2)c1	?	–	?	–	–	–
CCCCC1CN2CCc3c([nH]c4ccccc34)C2(C)C1 (stereo not given)	?	–	18µM	–	–	–
CCCCn1cc(S(=O)(=O)c2ccccc2)c(=O)c2cc(C)ccc21	–	·	–	–	–	–
C/C(=N\NC(=O)CN1CCN(Cc2ccc(C)cc2)CC1)c1ccncc1	–	–	–	–	–	–
COc1ccc(CCNC(=O)C/C(C)=N/NC(=O)C23CC4CC(CC(C4)C2)C3)cc1OC	?	–	7.3µM	–	–	–
CCOCN(C(=O)Cn1c(COC)nc2ccccc21)c1c(C)cccc1CC	?	–	?	?	–	–
Cn1c(=O)c2c(-c3ccccc3)n(-c3ccccc3N)cc2n(C)c1=O	?	–	?	–	–	–
